Test results taken from the supplement of paper PMC12350171.
Where a name gives a salt, the structure may show the parent alone. A number with no mark means an inactive call.

Tests used:
Settings in all cases: 20 µM
[1] = test system: Salmonella enterica typhimurium; assay: growth AUC normalised to DMSO control (fraction of control); higher = less growth inhibition, active = hit call of the paper
In short: (§1)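 Hemin and NAD were added to the medium for Haemophilus parainfluenzae. All pathogens, after two anaerobic passages, were inoculated at a starting OD578 of 0.01 into pre-reduced mGAM plates with 20 μM compound and 1% DMSO under breathable seals, and OD578 was read hourly for 24 h in three biological replicates. AUC of each growth curve was obtained with the trapezoidal rule up to the exponential-to-stationary transition and normalised to DMSO controls from the same plate.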

Shigella flexneri = assay: as above
In short: as §1

Vibrio cholerae = assay: as above
In short: as §1

[2] = test system: Yersinia pseudotuberculosis; assay: as above
In short: as §1

P. vulgatus RND KO = assay: growth AUC normalised to DMSO control (median) (fraction of control); higher = less growth inhibition, active = hit call of the paper
In short: (§2)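 Strains were passaged twice overnight without oxygen, then grown in mGAM in 96-well plates with each approved-drug library compound at 20 μM and 1% DMSO, starting at OD578 0.01. OD578 was read hourly for 24 h inside an anaerobic incubator. Curves were truncated at entry into stationary phase, and the trapezoidal-rule area under the curve was normalised to same-plate vehicle wells. The value is the median across three biological replicates.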

P. vulgatus WT = assay: as above
In short: as §2

[3] = test system: S. enterica typhimurium WT; assay: as above
In short: as §2

[4] = test system: S. enterica typhimurium tolC KO; assay: as above
In short: as §2
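Wherever growth AUC normalised to DMSO control (median) is given: active when median AUC fell below 0.1.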

| SMILES | growth AUC normalised to DMSO control [1] | growth AUC normalised to DMSO control (Shigella flexneri) | growth AUC normalised to DMSO control (Vibrio cholerae) | growth AUC normalised to DMSO control [2] | growth AUC normalised to DMSO control (P. vulgatus RND KO) | growth AUC normalised to DMSO control (P. vulgatus WT) | growth AUC normalised to DMSO control [3] | growth AUC normalised to DMSO control [4] |
| --- | --- | --- | --- | --- | --- | --- | --- | --- |
| O=C1Nc2ccc(Cl)cc2[C@@](C#CC2CC2)(C(F)(F)F)O1 [Efavirenz] | 0.997 | 1.01 | 0.999 | 0.999 | 0.715 | 0.752 | 1 | 0.261 |
| CN(C)CCOc1ccc(/C(=C(/CCCl)c2ccccc2)c2ccccc2)cc1 [Toremifene] | 1.01 | 1.05 | 1.05 | 1.06 | 0.973 | 1.01 | 1.02 | 0.983 |
| CCN(CC)C(=O)Nc1ccc(OCC(O)CNC(C)(C)C)c(C(C)=O)c1 (stereo not drawn) [Celiprolol hydrochloride] | 0.995 | 0.992 | 0.99 | 1.01 | 0.997 | 1.01 | 0.994 | 0.994 |
| Cc1ccc(S(=O)(=O)NC(=O)NN2CCCCCC2)cc1 [Tolazamide] | 1.02 | 1.04 | 1.03 | 0.997 | 1.01 | 1.02 | 1.01 | 0.999 |
| N=C(NCCCCCCNC(=N)NC(=N)Nc1ccc(Cl)cc1)NC(=N)Nc1ccc(Cl)cc1 [Chlorhexidine] | 0.355 (active) | 0.0156 (active) | 0.954 | 0.307 (active) | 0.00823 (active) | 0.0134 (active) | 0.942 | 0.816 |
| O=C(O)c1ccccc1C(=O)Nc1ccc(S(=O)(=O)Nc2nccs2)cc1 [Phthalylsulfathiazole] | 1.01 | 1.01 | 1.03 | 0.997 | 1.03 | 1.03 | 0.993 | 0.998 |
| Nc1ccc(S(N)(=O)=O)cc1 [Sulfanilamide] | 1.03 | 1.04 | 1.05 | 1.01 | 1.03 | 1.06 | 0.993 | 1 |
| C1N2CN3CN1CN(C2)C3 [Methenamine] | 1.02 | 1.02 | 1.05 | 1.03 | 1 | 1.03 | 1 | 0.991 |
| Cc1c(N(C)C)c(=O)n(-c2ccccc2)n1C [Amidopyrine] | 1.01 | 1.03 | 1.05 | 1.01 | 1 | 1.02 | 1.01 | 0.999 |
| O=C1CCc2cc(OCCCCc3nnnn3C3CCCCC3)ccc2N1 [Cilostazol] | 0.985 | 0.971 | 0.958 | 0.989 | 0.975 | 0.98 | 1 | 0.851 |
| CC(C)(Oc1ccc(C2CC2(Cl)Cl)cc1)C(=O)O (stereo not drawn) [Ciprofibrate] | 1.01 | 0.998 | 0.997 | 0.995 | 0.973 | 0.961 | 0.992 | 0.993 |
| CN(C)CCCN1c2ccccc2Sc2ccccc21 [Promazine hydrochloride] | 0.936 | 0.945 | 0.86 (active) | 0.965 | 0.821 | 0.776 | 0.991 | 0.971 |
| CC1(C)O[C@@H]2C[C@H]3[C@@H]4C[C@H](F)C5=CC(=O)C=C[C@]5(C)[C@@]4(F)[C@@H](O)C[C@]3(C)[C@]2(C(=O)CO)O1 [Fluocinolone acetonide] | 1 | 1.01 | 1.02 | 1 | 0.975 | 0.967 | 1 | 0.993 |
| O=C(O)CCC(=O)Nc1ccc(S(=O)(=O)Nc2nccs2)cc1 [Succinylsulfathiazole] | 1 | 0.997 | 0.999 | 1 | 1 | 1.05 | 1 | 0.994 |
| Cc1cnc(C(=O)NCCc2ccc(S(=O)(=O)NC(=O)NC3CCCCC3)cc2)cn1 [Glipizide] | 1.01 | 0.984 | 1.01 | 1.01 | 1.04 | 0.998 | 1.01 | 0.996 |
| Nc1ccc(S(=O)(=O)Nc2ccnn2-c2ccccc2)cc1 [Sulfaphenazole] | 1 | 1.01 | 0.856 (active) | 1.01 | 0.989 | 0.961 | 0.998 | 0.981 |

| SMILES | growth AUC normalised to DMSO control [1] | growth AUC normalised to DMSO control (Shigella flexneri) | growth AUC normalised to DMSO control (Vibrio cholerae) | growth AUC normalised to DMSO control [2] | growth AUC normalised to DMSO control (P. vulgatus RND KO) | growth AUC normalised to DMSO control (P. vulgatus WT) | growth AUC normalised to DMSO control [3] | growth AUC normalised to DMSO control [4] |
| --- | --- | --- | --- | --- | --- | --- | --- | --- |
| CCOC(=O)[C@H](CCc1ccccc1)N[C@@H](C)C(=O)N1[C@H](C(=O)O)C[C@@H]2CCC[C@@H]21 [Ramipril] | 1.02 | 1.06 | 1.07 | 1.01 | 0.985 | 0.99 | 1.01 | 1 |
| CN(C)CCCC1(c2ccc(F)cc2)OCc2cc(C#N)ccc21 (stereo not drawn) [Citalopram hydrobromide] | 0.998 | 0.994 | 1 | 1.01 | 1.02 | 0.982 | 1 | 0.991 |
| CC1CCc2cc(F)cc3c(=O)c(C(=O)O)cn1c23 (stereo not drawn) [Flumequine] | 0.00993 (active) | 0.0348 (active) | 0.0549 (active) | 0.0304 (active) | 0.801 | 0.647 | 0.0214 (active) | 0.00721 (active) |
| CN(C)CCN(Cc1cccs1)c1ccccn1 [Methapyrilene hydrochloride] | 0.977 | 0.972 | 0.995 | 0.994 | 1.01 | 0.995 | 1 | 0.985 |
| O=C(COc1ccc(Cl)cc1)N1CCN(Cc2ccc3c(c2)OCO3)CC1 [Fipexide hydrochloride] | 0.987 | 0.971 | 0.875 | 0.992 | 1 | 0.966 | 0.995 | 0.942 |
| COCCCOc1ccnc(C[S+]([O-])c2nc3ccccc3[nH]2)c1C (stereo not drawn) [Rabeprazole sodium salt] | 1.01 | 1.04 | 1.02 | 1 | 1.05 | 1.01 | 1 | 0.889 |
| Cc1cc(C(C)(C)C)c(O)c(C)c1CC1=NCCN1 [Oxymetazoline hydrochloride] | 0.997 | 0.994 | 1 | 1 | 0.994 | 0.988 | 1.01 | 0.985 |
| NC(=O)c1cc[n+](CC2=C(C(=O)[O-])N3C(=O)[C@@H](NC(=O)[C@@H](c4ccccc4)S(=O)(=O)O)[C@H]3SC2)cc1 [Cefsulodin sodium salt] | 0.944 | 0.999 | 0.976 | 0.865 (active) | – | 0.983 | 1 | 0.978 |
| Cc1noc(NS(=O)(=O)c2ccc(N)cc2)c1C [Sulfisoxazole] | 0.995 | 1 | 1.03 | 0.971 | 1 | 1.05 | 0.997 | 0.98 |
| Cn1c(=O)c2c(ncn2C)n(C)c1=O [Caffeine] | – | 1.04 | 1.03 | 1.01 | 1.02 | 1.02 | 0.993 | 0.999 |
| Cn1c(=O)c2nc[nH]c2n(C)c1=O [Theophylline monohydrate] | – | 1.05 | 1.07 | 1.02 | 1.02 | 1.01 | 1.01 | 1 |
| Cc1cc(N)c2ccccc2[n+]1CCCCCCCCCC[n+]1c(C)cc(N)c2ccccc21 [Dequalinium dichloride] | 0.989 | 0.939 | 0.96 | 0.932 (active) | 0.0354 (active) | 0.0484 (active) | – | 0.503 |
| CC(=O)[C@H]1CC[C@H]2[C@@H]3CCC4=CC(=O)CC[C@]4(C)[C@H]3CC[C@]12C [Progesterone] | – | 1.01 | 1 | 1 | 0.0182 (active) | 0.612 | 1.02 | 0.918 |
| Cc1ccc(/C(=C\CN2CCCC2)c2ccccn2)cc1 [Triprolidine hydrochloride] | – | 0.97 | 0.967 | 0.992 | 1 | 0.99 | 1 | 0.978 |
| COc1ccc2c(c1)c(CC(=O)O)c(C)n2C(=O)c1ccc(Cl)cc1 [Indomethacin] | – | 0.966 | 0.448 (active) | 1 | 0.967 | 1.01 | 1.01 | 0.974 |
| CC(C)NC[C@H](O)COc1cccc2ccccc12 [(S)-(-)-Propranolol hydrochloride] | – | 0.997 | 1.01 | 0.996 | 1.04 | 1.06 | 0.989 | 0.986 |
